Eight compounds from PubChem BioAssay (NCI) can be followed below.

This is part of a sample that, as a whole, favours compounds with a hit. Of some 83,000 tested, about 20% had one in any assay.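 Single-concentration screen, 48 h exposure, 96-well plates. Endpoint: percent growth. Below 10 = active.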 Unmarked numbers belong to inactive results. Active and inactive are the calls of the source.

Test systems include HCT-15 colon; HT29 colon; SNB-75 CNS; SNB-19 CNS; U251 CNS; PC-3 prostate; SK-MEL-5 melanoma; UACC-62 melanoma; LOX IMVI melanoma; SK-MEL-28 melanoma; SK-MEL-2 melanoma; EKVX NSCLC; SN12C renal; UO-31 renal; TK-10 renal; ACHN renal; CAKI-1 renal; CCRF-CEM leukemia; MOLT-4 leukemia.
What all share (test): NCI-60 one-dose screen, 48 h (100 = growth as untreated, 0 = no growth, -100 = all killed)
Holding throughout (conditions): 10 µM unless noted

Consider `CCCOc1ccc(/C=N/Nc2cc(C)nc3ccc(Cl)cc23)cc1`, for which the growth was -44.4% (active) in the experiment with HCT-15 colon; -6.94% (active) in the experiment with HT29 colon; 104% in the experiment with SNB-75 CNS; 58.6% with SNB-19 CNS; -58.3% (active) in the experiment with U251 CNS; 48.6% with PC-3 prostate. Also, the growth is 79.9% in the experiment on SK-MEL-5 melanoma; 88.6% in the experiment on UACC-62 melanoma; -95.7% (active) in the experiment on LOX IMVI melanoma; 64.8% with SK-MEL-28 melanoma; 91.4% in the experiment with SK-MEL-2 melanoma; 72.8% in the experiment with EKVX NSCLC. Besides, the growth with SN12C renal is -10.8% (active); with UO-31 renal, 7.59% (active); in the experiment on TK-10 renal, 102%; with ACHN renal, 23.3%; in the experiment on CAKI-1 renal it was 74.2%; in the experiment with CCRF-CEM leukemia it was 2.96% (active). Further, the growth in the experiment with MOLT-4 leukemia is -42.5% (active).

As to `CC1(C)CC[C@]23CC[C@]4(C)[C@H](CC[C@@H]5[C@@]6(C)CCCNC(C)(C)[C@@H]6CC[C@]54C)[C@H]2[C@H]1OC3`, the growth in the experiment on HCT-15 colon was -63.7% (active); with HT29 colon, -49.4% (active); in the experiment on SNB-75 CNS, 3.81% (active); with SNB-19 CNS, -20.2% (active); in the experiment on U251 CNS, -75.6% (active); with PC-3 prostate it was -10.7% (active). Besides, the growth with SK-MEL-5 melanoma was -7.69% (active); in the experiment on UACC-62 melanoma it was -51.1% (active); in the experiment on LOX IMVI melanoma, -94.9% (active); in the experiment on SK-MEL-28 melanoma, 27.7%; with SK-MEL-2 melanoma it was 10.5%; in the experiment with EKVX NSCLC, 23.2%. For the same compound, the growth with SN12C renal was 17.7%; with UO-31 renal it was 2.86% (active); in the experiment on TK-10 renal it was 0.422% (active); in the experiment with ACHN renal, -88.3% (active); in the experiment on CAKI-1 renal, -92% (active); with CCRF-CEM leukemia it was -6.07% (active). Also, the growth with MOLT-4 leukemia is -32.7% (active).

With `O=C(c1nc2ccccc2[nH]1)C1C(c2ccc(Cl)cc2)C2CC3CCCC[C@H]3N2[C@@]12C(=O)Nc1cc(Cl)ccc12` (some centres not stated), the growth in the experiment on HCT-15 colon was 30.2%; in the experiment with HT29 colon, 26%; with SNB-75 CNS it was 34.4%; in the experiment on SNB-19 CNS, 59%; in the experiment on U251 CNS it was 49.3%; in the experiment on PC-3 prostate it was 31.9%. The growth is 50.1% in the experiment with SK-MEL-5 melanoma; 59.3% in the experiment on UACC-62 melanoma; 35% in the experiment on LOX IMVI melanoma; 72% in the experiment with SK-MEL-28 melanoma; 66.7% in the experiment on SK-MEL-2 melanoma; 34.5% in the experiment on EKVX NSCLC. Moreover, the growth with SN12C renal was 48%; in the experiment with UO-31 renal it was 20.1%; in the experiment on TK-10 renal it was 46.4%; with ACHN renal, 40.5%; in the experiment with CAKI-1 renal, 20.6%; in the experiment on CCRF-CEM leukemia, 30.2%. Also, the growth in the experiment on MOLT-4 leukemia was 7.41% (active).

`O=C(N/N=C/c1cc2ccccc2n2nnnc12)Nc1ccccc1`: the growth in the experiment with HCT-15 colon is 98.3%; in the experiment on HT29 colon it was 97.2%; in the experiment on SNB-75 CNS it was 103%; in the experiment with SNB-19 CNS, 97.1%; in the experiment on U251 CNS it was 104%; with PC-3 prostate it was 101%. The growth in the experiment on SK-MEL-5 melanoma was 101%; in the experiment on UACC-62 melanoma, 100%; in the experiment on LOX IMVI melanoma, 108%; with SK-MEL-28 melanoma, 113%; in the experiment on SK-MEL-2 melanoma, 105%; in the experiment with EKVX NSCLC it was 98%. The growth with SN12C renal is 100%; in the experiment with UO-31 renal, 94.1%; in the experiment with TK-10 renal it was 101%; in the experiment on ACHN renal, 108%; with CAKI-1 renal, 94.5%; in the experiment on CCRF-CEM leukemia, 103%. Moreover, in the experiment with MOLT-4 leukemia, the growth is 101%.

For the compound `CCN(CC)CC[n+]1cc2cc(OC)c(OC)cc2c2ccc3cc4c(cc3c21)OCO4`, the growth with HCT-15 colon is 32.9%; in the experiment with HT29 colon, -50.1% (active); in the experiment on SNB-75 CNS, 3.63% (active); in the experiment with SNB-19 CNS, 14.5%; in the experiment with U251 CNS, -38.2% (active); with PC-3 prostate, 3.91% (active). For the same compound, the growth was -68.3% (active) in the experiment with SK-MEL-5 melanoma; 31.7% with UACC-62 melanoma; -85.8% (active) in the experiment with LOX IMVI melanoma; 22.7% with SK-MEL-28 melanoma; 14.8% in the experiment with SK-MEL-2 melanoma; 17.5% in the experiment on EKVX NSCLC. Besides, the growth in the experiment with SN12C renal is 3.54% (active); in the experiment with UO-31 renal, 8.71% (active); in the experiment on TK-10 renal, 12.2%; in the experiment on ACHN renal, 8.72% (active); in the experiment with CAKI-1 renal, 26.5%; in the experiment on CCRF-CEM leukemia, 1.03% (active). Besides, the growth with MOLT-4 leukemia is -5.52% (active).

On to `O=C1Nc2cc(-c3ccc(NC(=O)C4CC4)cc3)ccc2/C1=C/c1ccc[nH]1`, for which the growth was 94.7% in the experiment on HCT-15 colon; 101% in the experiment on HT29 colon; 94.5% in the experiment with SNB-75 CNS; 94.7% in the experiment on SNB-19 CNS; 84% with U251 CNS; 104% in the experiment with PC-3 prostate. The growth in the experiment with SK-MEL-5 melanoma is 98.6%; with UACC-62 melanoma, 110%; in the experiment with LOX IMVI melanoma, 95.1%; in the experiment on SK-MEL-28 melanoma, 119%; with SK-MEL-2 melanoma, 109%; in the experiment on EKVX NSCLC, 47.6%. For the same compound, the growth in the experiment with SN12C renal is 97.8%; with UO-31 renal it was 80.2%; with TK-10 renal, 115%; in the experiment on ACHN renal it was 106%; with CAKI-1 renal, 102%; in the experiment on CCRF-CEM leukemia it was 98.7%. Besides, in the experiment on MOLT-4 leukemia, the growth was 94.7%.

For the compound `Cc1ccc(CNc2c3ccccc3nc3cc(NC(=O)CCN4CCCC4)ccc23)cc1`, the growth in the experiment on HCT-15 colon is 7.15% (active); in the experiment with HT29 colon, 0.938% (active); in the experiment with SNB-75 CNS, 4.1% (active); in the experiment on SNB-19 CNS it was 17.8%; in the experiment on U251 CNS, -55.3% (active); in the experiment on PC-3 prostate, -0.231% (active). For the same compound, the growth with SK-MEL-5 melanoma was 42.3%; in the experiment with UACC-62 melanoma, 36.1%; in the experiment on LOX IMVI melanoma, -86.4% (active); in the experiment on SK-MEL-28 melanoma, 53.6%; with SK-MEL-2 melanoma, 40.2%; in the experiment with EKVX NSCLC, 39.3%. The growth was 2.87% (active) with SN12C renal; 3.83% (active) in the experiment with UO-31 renal; -20% (active) in the experiment with TK-10 renal; 12.3% with ACHN renal; 7.04% (active) in the experiment on CAKI-1 renal; -31.5% (active) in the experiment on CCRF-CEM leukemia. Besides, the growth with MOLT-4 leukemia is -33.5% (active).

As to `O=C(Cc1ccc(/C=C/C(=O)c2nccs2)cc1)Nc1ccccc1`, the growth in the experiment on HCT-15 colon is 78.4%; in the experiment with HT29 colon, 72.7%; in the experiment with SNB-75 CNS, 108%; in the experiment with SNB-19 CNS, 84.8%; in the experiment with U251 CNS it was 47.7%; in the experiment with PC-3 prostate, 91.7%. Also, the growth was 88.8% in the experiment on SK-MEL-5 melanoma; 83.9% with UACC-62 melanoma; 72.4% in the experiment on LOX IMVI melanoma; 105% with SK-MEL-28 melanoma; 105% in the experiment with SK-MEL-2 melanoma; 103% in the experiment on EKVX NSCLC. Also, the growth is 91.9% with SN12C renal; 89.1% in the experiment on UO-31 renal; 98.8% in the experiment on TK-10 renal; 96.5% in the experiment with ACHN renal; 99.9% with CAKI-1 renal; 14.4% in the experiment with CCRF-CEM leukemia. For the same compound, in the experiment on MOLT-4 leukemia, the growth was 6.27% (active).
